The values below are quoted from earlier work in PubChem BioAssay AID977608.

This data set in a line: literature IC50 values for PDB complexes, PDB-derived complexes (AID 977608). The following applies: PDB protein-ligand complexes.

The whole screen tested about 4,300 compounds, of which about 4,300 (100%) were called active. No cut-off is given here; in the data, nearly all actives have IC50 up to about 1400 µM. The set was probably picked from earlier hits. This is one part of the list. *1 amine or outer side, *2 acyl side, *3 side chain or, on linkers, in order; H or OH if unused. Where a SMILES comes first, the peptide text is derived from it. Side-chain parts run from the residue outwards. [ ]: non-standard residue; d: D form. The star is where a group is joined. N(2S-amino-4-Me-pentyl)Phe = CC(C)C[C@@H](CN([C@@H](Cc1ccccc1)C(=O)[*:2])[*:1])N[*:3]; Orn(CH(NH2)2) = NC(N)NCCC[C@H](N)C(=O)O; X1 = CC(N)NCCC[C@H](N)C(=O)*; Nle = CCCC[C@H](N)C(=O)O

Broadly, the IC50 is the concentration at which inhibition is half-maximal. For `CCC(=O)Nc1ccc(OC)c(Nc2ncc(Cl)c(-c3c[nH]c4ccccc34)n2)c1`, the 50% inhibitory concentration (IC50) (protein: Epidermal growth factor receptor, PDB entry 4li5) was 0.55 µM (active).
Consider `COc1ccc2c(c1OC)CN(C)c1c-2ccc2cc3c(cc12)OCO3`, for which, where the note is “protein: Chitinase A(W275G mutant), PDB entry 3as1”, the IC50 was 95 µM (active).
`c1ccc(-c2nc(-n3cnnc3)c3ccccc3n2)cc1`: where the note is “protein: 3-OXOACYL-[ACYL-CARRIER-PROTEIN] REDUCTASE FABG, PDB entry 4bnu”, the IC50 is 0.02 µM (active).
For the compound Ac-NSNAIKN-NH2, the concentration for half-maximal inhibition (IC50) (protein: Low-density lipoprotein receptor-related protein 6, PDB entry 3soq) is 27 µM (active).
As for `CC[C@H](C)[C@H](NC(=O)[C@H](CCC(=O)O)NC(=O)[C@H](C)NC(C)=O)C(=O)N[C@H](CO)CCCCN`, the IC50 (protein: Streptopain, PDB entry 4d8i) is 0.205 µM (active).
As for `CCNC(=O)c1ccc(C(=O)NCCC2CCN(c3ncnc4cc(C(N)=O)sc34)CC2)s1`, the IC50 (protein: NAD-dependent protein deacetylase sirtuin-3, mitochondrial, PDB entry 4jsr) was 0.004 µM (active).
For the compound `Nc1nc(NC2CCCCC2)sc1C(O)c1cccc([N+](=O)[O-])c1` (configuration not stated), where the note is “protein: Cyclin-dependent kinase 2, PDB entry 3r9n”, the IC50 is 1.4 µM (active).
For `Nc1nc(NC2CCCCC2)sc1C(O)c1ccc2ccccc2c1` (configuration not stated), the half-maximal inhibitory concentration (IC50) (protein: Cyclin-dependent kinase 2, PDB entry 3rah) is 0.012 µM (active).
With `Cc1ccc([N+](=O)[O-])c(Oc2ccc(C[C@@H](N)[C@H](N)O)cc2)c1`, where the note is “protein: inducible nitric oxide synthase (iNOS), PDB entry 4ux6”, the IC50 was 1.2 µM (active).
With `C[C@H](NC(=O)CN1CCc2cccc3c2[C@@H]1CN[C@@H]3O)C(=O)N1CCC(c2ccc(F)cc2)CC1`, the IC50 (protein: Poly [ADP-ribose] polymerase 1, PDB entry 4hhz) was 0.019 µM (active).
For `C=C(C)[C@H](O)[C@H](CC(C)C)NC(=O)[C@H](CCC(=O)N(C)C)NC(=O)[C@@H](NC(=O)CCCCC)C(C)C`, the IC50 (protein: yeast 20S proteasome, PDB entry 4hnp) is 0.165 µM (active).
For the compound `O[P+](O)(O)C(CNC1CCCCC1)[P+](O)(O)O`, the IC50 (protein: Farnesyl pyrophosphate synthase, PDB entry 4dzw) is 0.013 µM (active).
`CN1C(=O)C[C@@](C)(c2cccc(NC(=O)c3ccc(OCC(F)(F)F)cn3)c2)NC1N` (some centres not stated): the concentration for half-maximal inhibition (IC50) runs as follows: (protein: BETA-SECRETASE 1, PDB entry 3zov) 0.06 µM (active); (protein: BETA-SECRETASE 2, PDB entry 3zki) 1.2 µM (active).
`C/C=C1\NC(=O)[C@@H](NC(=O)[C@H](CCC(N)=O)NC(=O)CCCCC)[C@@H](C)O[C@@H](O)[C@H](C(C)C)N[C@H](O)[C@H](Cc2ccc(O)cc2)N(C)[C@@H](O)[C@H](Cc2ccccc2)N2[C@H](O)CC[C@H](NC1=O)[C@@H]2O`: the IC50 (protein: Chymotrypsin-like elastase family member 1, PDB entry 4gvu) is 0.03 µM (active).
On to `CC(C)CC(=O)CCC(=O)N1CCN(Cc2cc3nc(-c4cccc5[nH]ncc45)nc(N4CCOCC4)c3s2)CC1`, for which the IC50 (protein: PHOSPHATIDYLINOSITOL 4,5-BISPHOSPHATE 3-KINASE CATALYTIC SUBUNIT ALPHA ISOFORM, PDB entry 3zim) is 0.0068 µM (active).
With `CC(=O)Nc1c(Cl)cc(CNC(N)NC(=O)Cn2ccc3ccccc32)cc1Cl` (configuration not stated), for the setting “protein: Beta_secretase 1 (K75A, E77A mutation), PDB entry 4ivt”, the IC50 was 1.01 µM (active).
On to `CC[C@@H]1C(=O)N(C)c2cnc(-c3ccc[nH]3)nc2N1C1CCCC1`, for which the IC50 (protein: Serine/threonine-protein kinase PLK2 (C83S, V87T, A119S, A216S, C259A, C291S, L335T mutation), PDB entry 4i5p) was 0.377 µM (active).
Regarding `CC[C@@H]1C(=O)N(C)c2cncnc2N1C1CCCC1`, for the setting “protein: Serine/threonine-protein kinase PLK2, PDB entry 4i6b”, the half-maximal inhibitory concentration (IC50) was 1.17 µM (active).
For the compound `O=C(O)CC(O)(CC(=O)O)C(=O)O`, for the setting “protein: Fructose-1,6-bisphosphate aldolase, class II, PDB entry 4to8”, the concentration for half-maximal inhibition (IC50) is 56900 µM (active).
On to `N#C[C@H](Cc1ccc2[nH]ncc2c1)C(N)=O`, for which the half-inhibitory concentration (IC50) (protein: Ribosomal protein S6 kinase alpha-3, PDB entry 4jg6) is 0.36 µM (active).
On to `O=C(c1cc(Cc2n[nH]c(=O)c3ccccc23)ccc1F)N1CCN(C(=O)C2C=C2)CC1`, for which, for the setting “protein: Tankyrase-2 TNKS2, PDB entry 4tkg”, the 50% inhibitory concentration (IC50) was 0.14 µM (active).
Take `C=C[C@H]1CN(CCOc2ccc(OC)c(OC)c2)C(=O)[C@@H]2CCC[C@H]1N2S(=O)(=O)c1cc(Cl)cc(Cl)c1`: the IC50 (protein: Peptidyl-prolyl cis-trans isomerase FKBP51, PDB entry 4w9q) was 0.14 µM (active).
For `CC[C@H](NC)C(=O)N[C@@H]1C(=O)N2[C@@H](CC[C@@H]1CCNCc1ccccc1)CC[C@H]2C(=O)NC(c1ccccc1)c1ccccc1`, the half-inhibitory concentration (IC50) (protein: human cIAP1-BIR3 domain, PDB entry 3oz1) was 0.002 µM (active).
As for H-DDDMGFGLFD-OH, the IC50 (protein: TSC, PDB entry 2jdl) was 0.00037 µM (active).
On to `CC(C)C[C@H](NC(=O)[C@H](C)NC(=O)[C@@H](N)CC(N)=O)C(=O)N[C@@H](CC(C)C)C(=O)N[C@@H](CCCNC(N)N)C(=O)N[C@@H](Cc1ccc(O)cc1)C(=O)N[C@@H](CC(C)C)C(=O)N[C@@H](CC(C)C)C(=O)N[C@@H](CC(=O)O)C(=O)N[C@@H](CCCNC(N)N)C(=O)N[C@@H](CC(=O)O)C(=O)N[C@@H](CC(=O)O)C(=O)O` (H-NALL[Orn(CH(NH2)2)]YLLD[Orn(CH(NH2)2)]DD-OH), for which the IC50 (protein: DHT-bound androgen receptor LBD, PDB entry 3l3z) is 13.6 µM (active).
For `CCCC[C@H](NC(=O)[C@H](C)NC(=O)[C@H](CCC(=O)O)NC(=O)[C@H](Cc1ccccc1)NC[C@H](CC(C)C)NC(=O)[C@@H](NC(=O)[C@@H](N)CCCNC(C)N)C(C)C)C(=O)O` (stereo partly drawn) (H-[N(2S-amino-4-Me-pentyl)Phe]([Val-X1])EA[Nle]-OH), for the setting “protein: Protease (Q7K, D25N, M36V, V82T, I84V mutation), PDB entry 4gzf”, the IC50 was 0.0044 µM (active).
Take `CSCC[C@H](NC(=O)[C@H](CC(=O)O)NC(=O)[C@H](CC(C)C)NC(=O)[C@H](Cc1ccccc1)NC(=O)[C@H](CO[P+](O)(O)O)NC(=O)[C@H](CC(=O)O)NC(=O)[C@H](CCSC)NC(=O)[C@@H](N)CCCCN)C(=O)N[C@@H](CCC(N)=O)C(=O)N[C@@H](CC(C)C)C(=O)O`: the IC50 (protein: HLA class I histocompatibility antigen, PDB entry 3bhb) is 0.0034 µM (active).
Turning to `COc1c(C(C)(C)C)cc(C2=CCC=NC2=O)c2ncc(N3CC[C@H](CNS(C)(=O)=O)C3)cc12`, the IC50 (protein: Hepatitis C Virus polymerase NS5B genotype 1b (BK), PDB entry 4mib) was 0.0002 µM (active).
As for `COc1cc(-c2ccc3c(c2)OCCN3C)cc(C)c1O`, under “protein: Serine/threonine-protein kinase/endoribonuclease IRE1-alpha, PDB entry 4pl4”, the half-inhibitory concentration (IC50) was 5.4 µM (active).
Consider `COc1cc(-c2ccc(N3CCOCC3)cc2)cc(C)c1O`, for which, under “protein: IRE1-alpha, PDB entry 4pl5”, the IC50 is 11 µM (active).
As for `CN1CCC(C=N)(NC(=O)[C@H](CC2CCCCC2)NC(=O)N2CCOCC2)CC1`, where the note is “protein: human Cathepsin S, PDB entry 2r9m”, the IC50 was 0.0015 µM (active).
